Rows were chosen to be rich in hits. Some 19% of all compounds tested hit in one or more screens of this group.
TDP1 cell noCPT: qHTS for Inhibitors of human tyrosyl-DNA phosphodiesterase 1 (TDP1): qHTS in cells in absence of CPT | DT40 Tdp1-/- hTDP1 cells, no CPT, ATP luminescence, 48 h | Potency, µM (top dose mostly 46.2 µM), for the others: at the highest dose activity change, negative = growth inhibition, actives largely listed as inhibitors | 420,000 compounds, 15% hits | AID 686978, 2013; also: potency is read from the fitted curve at half-maximal effect; nearly all actives have a fitted effect of over 55% in size
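Cells were dispensed at 400 per well, compounds added by pin tool, plates incubated ≥48 hr at 37 °C, then CellTiter-Glo added for 30 min at room temperature before luminescence reading. Line: DT40 Tdp1-/- complemented with hTDP1; camptothecin omitted.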
TDP1 cell CPT: growth inhibition of DT40 Tdp1-/-;hTDP1 cells with camptothecin (screen for TDP1 inhibitors). chicken DT40 Tdp1-/-;hTDP1 cells + 20 nM CPT, ATP luminescence, 48 h. Potency, µM (doses to about 46.2 µM), for inactives: top-dose activity change, negative = growth inhibition, most hits filed as inhibitors. 420,000 compounds, 12% hits; also: potency is read from the fitted curve at half-maximal effect; nearly all actives have a fitted effect of over 55% in size
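Cell growth measured by CellTiter-Glo luminescence after a minimum 48 h, 37 C compound exposure with 20 nM CPT in Tdp1-knockout DT40 cells stably expressing hTDP1, seeded 400/well; qHTS titration format.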
IL1B secr inh: blocks inflammasome-driven IL-1 beta release; THP-1 LPS/ATP IL-1B secretion, AlphaLISA, 16 h; hits give low values; activity change, % at 57.5 µM; 360,000 compounds, 4.7% hits; in the data active = activity change below about -50%; inconclusive = mostly about -30% to -49%
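THP-1 cells pretreated 1 hr with compounds (up to 57.5 uM final), then stimulated with LPS (250 ng/mL final) plus ATP (1.25 mM final); secreted IL-1B measured by AlphaLISA after 16 hr, decreased signal indicating inhibition.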
HT1080-NT tox: kills 2HG-producing HT-1080-NT fibrosarcoma cells; 360,000 compounds, 1.6% hits; HT-1080-NT fibrosarcoma viability, CellTiter-Glo ATP luminescence, 48 h; Potency, µM (highest dose often 46.1 µM), inactives show top-dose activity, negative = less viability, actives largely listed as cytotoxic; AID 686970;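 also: NT is the 2HG producing partner of a matched IDH1 knockdown line; potency is read from the fitted curve at half-maximal effect; 0% = DMSO-treated cells and -100% = media-only wells without cells; nearly all actives have a fitted effect of over 55% in size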
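HT-1080-NT fibrosarcoma cells (2HG-overproducing), 750 cells/well in RPMI with 5% FBS, dosed after 2 h and incubated 48 h at 37C. CellTiter-Glo luminescence normalized to DMSO and no-cell wells; concentration-response curves fitted and classed.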
HT1080 IDH1KD tx: kills HT-1080 cells with IDH1 knockdown; HT-1080 IDH1 knockdown viability, ATP luminescence, 48 h; Potency, µM (top dose mostly 46.1 µM), for the others: at the highest dose activity, negative = toxicity, hits mostly cytotoxic; AID 686971; 360,000 compounds, 2% hits;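 also: potency is read from the fitted curve at half-maximal effect; 0% = DMSO wells and -100% = cell-free medium wells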
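IDH1KD HT-1080 cells, 750/well, RPMI + 5% FBS; compound pinned after 2 h settling; 48 h, 37 °C; CellTiter-Glo luminescence; % activity normalised to DMSO and no-cell wells; curves fitted, classed by r2 and efficacy.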
The depositor's hits bear a star; [ ] = dose if it differs, or a comment. Unless noted, calls follow the shape of the dose curve; as a rule, active = well fitted curve in the direction sought with a large enough effect; inconclusive = small, poorly fitted or top-dose-only effect, or another doubt; inactive = no such curve, though single readings can be large; an effect the other way counts as inactive or inconclusive. Unless noted, % is scaled to controls: 0 for no effect and ±100 for the full control effect.

Results for COc1ccc(NS(=O)(=O)c2ccc3[nH]c4c(c3c2)CCCC4)c(OC)c1 ?
TDP1 cell noCPT: 21µM*; TDP1 cell CPT: 21µM*

What do the screens show for `CSCCC(NS(=O)(=O)c1ccccc1F)C(=O)N1CCCCCC1` (stereo not given)?
TDP1 cell noCPT: 14%; TDP1 cell CPT: -16%; IL1B secr inh: 0; HT1080-NT tox: 0%; HT1080 IDH1KD tx: 0%

Results for CCc1ccn2cc(-c3cc(-c4ccccc4)no3)nc2c1 ?
TDP1 cell noCPT: 18µM*; TDP1 cell CPT: inconclusive; IL1B secr inh: -20; HT1080-NT tox: inconclusive; HT1080 IDH1KD tx: inconclusive

What do the screens show for `O=C(Nc1ccc(NC(=O)N2CCN(c3ccccc3O)CC2)cc1)N1CCN(c2ccccc2O)CC1`?
TDP1 cell noCPT: 26µM*; TDP1 cell CPT: inconclusive; IL1B secr inh: -15; HT1080-NT tox: -15%; HT1080 IDH1KD tx: -12%

Results for COc1ccc(S(=O)(=O)N(C)C[C@@H]2OCCCC[C@@H](C)Oc3ccc(NS(=O)(=O)c4cccs4)cc3C(=O)N([C@H](C)CO)C[C@@H]2C)cc1 ?
TDP1 cell noCPT: inconclusive; TDP1 cell CPT: inconclusive; IL1B secr inh: -13; HT1080-NT tox: -6%; HT1080 IDH1KD tx: 7%

What do the screens show for `Cc1nc2ccc(NC(=O)CCC3CCCC3)cc2s1`?
TDP1 cell noCPT: -3%; TDP1 cell CPT: 1%; IL1B secr inh: -7; HT1080-NT tox: 2%; HT1080 IDH1KD tx: 4%

Results for COc1ccccc1CCNC(=O)C(C)Sc1nc(-c2ccccc2)cc(C(F)(F)F)n1 (stereo not given) ?
TDP1 cell noCPT: 15µM*; TDP1 cell CPT: 16µM*

How did CC1=CC(C)(C)NC(=S)N1c1ccc(C)cc1C do in these assays?
TDP1 cell noCPT: inconclusive; TDP1 cell CPT: inconclusive; IL1B secr inh: -14; HT1080-NT tox: -34%; HT1080 IDH1KD tx: 1%

How did COc1cccc(OCCSc2nc(N)cc(N)n2)c1 do in these assays?
TDP1 cell noCPT: 21µM*; TDP1 cell CPT: inconclusive; IL1B secr inh: -4; HT1080-NT tox: -26%; HT1080 IDH1KD tx: inconclusive

What do the screens show for `O=C(c1cc(C2CC2)nn1-c1ccccc1)N1CCN(c2ccc(O)cc2)CC1`?
TDP1 cell noCPT: inconclusive; TDP1 cell CPT: inconclusive; IL1B secr inh: -13; HT1080-NT tox: 0%; HT1080 IDH1KD tx: -16%

How did Cc1ccc2nc(NC(=O)c3ccccn3)sc2c1 do in these assays?
TDP1 cell noCPT: 6.5µM*; TDP1 cell CPT: 4.6µM*; IL1B secr inh: -102*; HT1080-NT tox: 15µM*; HT1080 IDH1KD tx: 2.3µM*

What do the screens show for `CCOC(=O)C1=C(CSCc2ccccc2)NC(=O)NC1c1cc(C)ccc1C` (stereo not given)?
TDP1 cell noCPT: inconclusive; TDP1 cell CPT: inconclusive; IL1B secr inh: -51*; HT1080-NT tox: inconclusive; HT1080 IDH1KD tx: inconclusive

What do the screens show for `CC(=O)c1cccc(OCc2cc(C(=O)NCc3nc(C)c(C)s3)no2)c1`?
TDP1 cell noCPT: inconclusive; TDP1 cell CPT: inconclusive; IL1B secr inh: -5; HT1080-NT tox: 3%; HT1080 IDH1KD tx: 2%

How did Cc1ccccc1CN(c1ccc(C(=O)N/N=C/c2ccc(OCC(N)=O)cc2)cc1)S(C)(=O)=O do in these assays?
TDP1 cell noCPT: 8%; TDP1 cell CPT: -17%; IL1B secr inh: 16; HT1080-NT tox: -13%; HT1080 IDH1KD tx: -8%

What do the screens show for `CCOc1ccc(CNC(=O)c2ccc(Sc3ccc(C)cc3)c(NC(C)=O)c2)cc1OC`?
TDP1 cell noCPT: inconclusive; TDP1 cell CPT: -23%; IL1B secr inh: -25; HT1080-NT tox: -2%; HT1080 IDH1KD tx: -8%

How did CCC(C)(C)C1CCC2(CC1)NC(=O)N(CC(=O)NCCc1ccc(OC)c(OC)c1)C2=O (stereo not given) do in these assays?
TDP1 cell noCPT: 12µM*; TDP1 cell CPT: inconclusive; IL1B secr inh: -27; HT1080-NT tox: -8%; HT1080 IDH1KD tx: -16%

Results for O=S(=O)(c1ccc(OC(F)(F)F)cc1)N1CCCC(N2CCOCC2)C1 (stereo not given) ?
TDP1 cell noCPT: 6%; TDP1 cell CPT: 2%; IL1B secr inh: 15; HT1080-NT tox: 16%; HT1080 IDH1KD tx: 13%

Results for O=C(c1ccncc1)N1CCN(S(=O)(=O)c2ccc(F)cc2)CC1 ?
TDP1 cell noCPT: 27%; TDP1 cell CPT: -1%; IL1B secr inh: 3; HT1080-NT tox: inconclusive; HT1080 IDH1KD tx: 12%

How did Cc1ccc(NC(=S)N/N=C/c2c(Cl)cccc2Cl)c(C)c1 do in these assays?
TDP1 cell noCPT: 1.5µM*; TDP1 cell CPT: 1.3µM*; IL1B secr inh: 78; HT1080-NT tox: inconclusive; HT1080 IDH1KD tx: 0.52µM*

What do the screens show for `COc1ccc(C(=O)Cn2c(Br)nc3c2c(=O)n(C)c(=O)n3C)cc1`?
TDP1 cell noCPT: 23µM*; TDP1 cell CPT: 13µM*; IL1B secr inh: 1; HT1080-NT tox: -17%[9.24 µM]; HT1080 IDH1KD tx: -22%

Results for Cn1c(=O)c2c(nc(CN3CCCCC3)n2CCc2ccccc2)n(C)c1=O ?
TDP1 cell noCPT: inconclusive; TDP1 cell CPT: -15%; IL1B secr inh: -4; HT1080-NT tox: 1%; HT1080 IDH1KD tx: -10%[9.24 µM]

What do the screens show for `COc1cc(OC)c(N(C)C(=O)c2c(C)oc3ncn(CC(C)C)c(=O)c23)cc1Cl`?
TDP1 cell noCPT: -27%; TDP1 cell CPT: -12%

What do the screens show for `COc1ccccc1NS(=O)(=O)c1ccc(C(=O)NCC(c2ccco2)N2CCCCC2)cc1` (stereo not given)?
TDP1 cell noCPT: -25%; TDP1 cell CPT: 15µM*; IL1B secr inh: 21; HT1080-NT tox: 3%; HT1080 IDH1KD tx: 0%

What do the screens show for `Cn1c(=O)c2c(nc(CN3CCN(c4cccc(Cl)c4)CC3)n2CCc2ccccc2)n(C)c1=O`?
TDP1 cell noCPT: 10µM*; TDP1 cell CPT: 13µM*; IL1B secr inh: -26; HT1080-NT tox: -28%; HT1080 IDH1KD tx: -25%

Results for COc1ccc(NC(=S)N(CCCN2CCCC2)Cc2cccs2)cc1 ?
TDP1 cell noCPT: -6%; TDP1 cell CPT: 8%; IL1B secr inh: -15; HT1080-NT tox: -8%; HT1080 IDH1KD tx: 1%

What do the screens show for `CCCn1c(N)c(C(=O)CN(C)CC(=O)Nc2ccccc2C(F)(F)F)c(=O)[nH]c1=O`?
TDP1 cell noCPT: 21µM*; TDP1 cell CPT: 15µM*; IL1B secr inh: 12; HT1080-NT tox: -1%; HT1080 IDH1KD tx: -6%

What do the screens show for `Oc1ccc(O)c(Cc2nc3ccccc3s2)c1`?
TDP1 cell noCPT: inconclusive; TDP1 cell CPT: inconclusive; IL1B secr inh: -55*; HT1080-NT tox: inconclusive; HT1080 IDH1KD tx: 16µM*

Results for Cc1cc(C)nc(NC(=O)/C=C/c2cccs2)c1 ?
TDP1 cell noCPT: -3%; TDP1 cell CPT: -12%; IL1B secr inh: inconclusive; HT1080-NT tox: 3%; HT1080 IDH1KD tx: -2%

Assay outcomes: PubChem, National Center for Advancing Translational Sciences (NCATS)
